Consider 39 compounds from PubChem BioAssay (EPA / NIEHS).

“And” between values parts separate entries of the source, which are not always exact repeats. Equal entries are not always repeated. Some structures have more than one record in an assay (separate samples or runs), and their calls can disagree. The source made the active and inactive calls. Rule for the calls: active = hit-call score of the fitted dose curve at least 0.9, where 1 is the maximum; inactive = score below 0.9.

Read-out in this experiment: Interleukin-1 alpha (IL1a), IL1A (gene 3552)
Briefly: BSK_BE3C_IL1a: BioMAP Diversity Plus: BE3C Assay for Interleukin-1 alpha (IL1a) Biomarker Activity (AID 2283016). The note with it: primary human bronchial epithelial cells; actives raise or lower the signal. The protocol:
BSK_BE3C is a cell-based, multiplexed-readout assay that uses bronchial epithelial cell, a human lung primary cell, with measurements taken at 24 hours after chemical dosing in a 96-well plate.BSK_BE3C_IL1a is an assay component measured in the BSK_BE3C assay. It measures IL-1a antibody related to regulation of gene expression using ELISA technology.Data from the assay component BSK_BE3C_IL1a was analyzed into 1 assay endpoint. This assay endpoint, BSK_BE3C_IL1a, was analyzed with bidirectional fitting relative to DMSO as the negative control and baseline of activity. Using a type of binding reporter, gain or loss-of-signal activity can be used to understand changes in the signaling as they relate to the gene IL1A. Furthermore, this assay endpoint can be referred to as a primary readout, because this assay has produced multiple assay endpoints where this one serves a signaling function. To generalize the intended target to other relatable targets, this assay endpoint is annotated to the cytokine intended target family, where the subfamily is interleukins.
The levels of cell surface (or secreted, indicated by the prefix "s") biomarker endpoints were measured by ELISA. Overt cytotoxicity to cells in confluent adherent cultures (all systems other than the BT system) was assessed by measuring total protein levels using sulforhodamine B (SRB) staining in parallel cultures at the time of biomarker measurements, indicated as SRB endpoints. For proliferation assays for adherent cell types, individual cell types are cultured at sub-confluence and relative cell numbers quantified by SRB staining at time points optimized for each system (48 h: 3C and CASM3C systems; 72 h: BT and HDF3CGF systems; 96 h: SAg system). SRB was performed by staining cells with 0.1% SRB after fixation with 10% TCA and reading wells at 560 nm.Viability and proliferation of PBMC (T cells) was quantified by Alamar Blue reduction for the SAg and BT systems. For PBMC viability (referred to as PBMC Cytotoxicity within the assay endpoint names), cells were plated (75,000/well in a 96-well plate) and then chemical samples added for 1 h before addition of activators, SEB and TSST-1 (20 ng/mL final concentration each). Cells were incubated for 90 h. Then, Alamar Blue (20 uL/well) (Invitrogen, Cat DAL1100) was added for 6 h, and the plates were read with a fluorescence microplate reader at 546/580 nm (excitation/emission). For PBMC proliferation, cells were plated and activated as above but incubated for only 16 h prior to addition of Alamar Blue. Plates were read after 6 h.
On to `CCOC(=O)C(C)Oc1ccc(Oc2nc3ccc(Cl)cc3o2)cc1` (stereo not given), for which the outcome was inactive.

As to `CCOC(=O)NCCOc1ccc(Oc2ccccc2)cc1`, the result was inactive.

`CCC(C)OC(=O)N1CCCCC1CCO` (stereo not given): the AC50 was 981 nM (active) and the result was inactive.

For `N#CSCSc1nc2ccccc2s1`, the half-maximal activity concentration (AC50) was 6.07 µM (active) and 10.3 µM (active).

Take `CC(=O)[C@H]1CC[C@H]2[C@@H]3CCC4=CC(=O)CC[C@]4(C)[C@H]3CC[C@]12C`: the result was inactive.

For the compound `CCCOC(=O)c1ccc(C(=O)OCCC)nc1`, the outcome was inactive.

As to `CCCCOC(=O)C(C)Oc1ccc(Oc2ccc(C(F)(F)F)cn2)cc1` (stereo not given), the result was inactive.

`O=C(O)C1(C(=O)Nc2ccc(Cl)cc2Cl)CC1`: the result was inactive.

With `CCCCOCCOCCOCc1cc2c(cc1CCC)OCO2`, the outcome was inactive.

Regarding `COC(=O)CSc1cc(N=c2sc(=O)n3n2CCCC3)c(F)cc1Cl`, the outcome was inactive.

On to `COC(=O)c1ccccc1S(=O)(=O)NC(=O)Nc1nc(OC(F)F)cc(OC(F)F)n1`, for which the outcome was inactive.

On to `CCCCC(CC)CN1C(=O)C2C3C=CC(C3)C2C1=O` (stereo not given), for which the outcome was inactive.

With `CCNc1nc(N)nc(Cl)n1`, the result was inactive.

Regarding `CCCCC(CC)COC(=O)c1ccccc1C(=O)O` (stereo not given), the outcome was inactive.

Consider `COC(=O)c1ccc(CNS(C)(=O)=O)cc1S(=O)(=O)NC(=O)Nc1nc(OC)cc(OC)n1`, for which the outcome was inactive.

Consider `COC(=O)c1ccccc1C(=O)O`, for which the outcome was inactive.

Consider `COC(=O)c1ccc(I)cc1S(=O)(=O)NC(=O)Nc1nc(C)nc(OC)n1`, for which the result was inactive.

For the compound `CC(C)(C)[C@@H](O)[C@@H](Cc1ccc(Cl)cc1)n1cncn1`, the outcome was inactive.

Turning to `c1ccc2[nH]c(-c3cscn3)nc2c1`, the outcome was inactive.

As to `O=C(Nc1ccc([N+](=O)[O-])cc1Cl)c1cc(Cl)ccc1O`, the AC50 was 148 nM (active).

On to `CCC(O)=C1C(=O)CC(C(=O)O)CC1=O` (stereo not given), for which the outcome was inactive.

Consider `CCN(CC)C(=O)c1cccc(C)c1`, for which the result was inactive.

On to `CCCN(CCC)c1c([N+](=O)[O-])cc(C(F)(F)F)c(N)c1[N+](=O)[O-]`, for which the AC50 is 31300 nM (active).

For `CC(=O)S[C@@H]1CC2=CC(=O)CC[C@]2(C)[C@H]2CC[C@@]3(C)[C@@H](CC[C@@]34CCC(=O)O4)[C@H]12`, the outcome was inactive.

Regarding `Cc1nn(C)c(Oc2ccccc2)c1C=NOCc1ccc(C(=O)OC(C)(C)C)cc1`, the result was inactive.

For `CCCOC(=O)NCCCN(C)C`, the outcome was inactive.

As to `C#CCOC(=O)[C@@H](C)Oc1ccc(Oc2ncc(Cl)cc2F)cc1`, the result was inactive.

Take `Oc1ccc(C(c2ccc(O)cc2)C(Cl)(Cl)Cl)cc1`: the AC50 was 31500 nM (active).

As to `C[C@]12CC[C@@H]3c4ccc(O)cc4C[C@@H](CCCCCCCCCS(=O)CCCC(F)(F)C(F)(F)F)[C@H]3[C@@H]1CC[C@@H]2O` (stereo not given in full), the outcome was inactive.

As to `C[C@]12C[C@H](O)[C@H]3[C@@H](CCC4=CC(=O)CC[C@@]43C)[C@@H]1CC[C@@H]2C(=O)CO`, the outcome was inactive.

On to `CCCCCCC(C)OC(=O)COc1nc(F)c(Cl)c(N)c1Cl` (stereo not given), for which the outcome was inactive.

On to `O=C(c1ccccc1)C1CCCCC1`, for which the outcome was inactive.

For `CSC(=O)c1cccc2nnsc12`, the result was inactive.

Regarding `COC(=O)c1c(Cl)nn(C)c1S(=O)(=O)NC(=O)Nc1nc(OC)cc(OC)n1`, the outcome was inactive.

Consider `CCCN(CCC)C(=O)SCC`, for which the result was inactive.

`CN(C)C(=O)Nc1ccc(Cl)c(Cl)c1`: the result was inactive.

`S=C(S)NCCNC(=S)S.[Mn+2].[S-]C([S-])=NCCN=C([S-])[S-].[Zn+2]`: the outcome was inactive.

As for `CCCCCOC(=O)COc1cc(N2C(=O)C3=C(CCCC3)C2=O)c(F)cc1Cl`, the result was inactive.

As for `CCN(Cc1c(F)cccc1Cl)c1c([N+](=O)[O-])cc(C(F)(F)F)cc1[N+](=O)[O-]`, the result was inactive.
